39 molecules from PubChem BioAssay can be followed below.

Molecules are shown by their SMILES. Calls of active or inactive are those of the source.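 Rule for the calls: active = calcium signal rise more than 3 SD above the low-dose agonist control mean, in both duplicate plates and the primary screen; inactive = the rest.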

This experiment in a line: nonspecific potentiation of DAMGO calcium response – cell-based, HEK293 mu-opioid receptor line, counter-screen for TRPC4 allosteric potentiator project, confirmation (AID 449724).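 Note: HEK293 cells carrying mu-opioid receptor only with no TRPC4 channel.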 Particulars: HEK293 mu-opioid receptor cells, Fluo-4 calcium flux, at 10 µM, compound added before EC20 DAMGO stimulus; stronger effect = higher value. Background: The purpose of a counterscreen is to sort out artefacts and off-target activity.
In the case of `COC(=O)c1ccccc1NC(=O)c1cnn2cccnc12`, the outcome was inactive.

As to `Cc1cc(Cl)ccc1OC(C)C(=O)Nc1ccccc1N1CCOCC1` (centres undefined), the activation was 1140% (active).

On to `CC(C(=O)c1ccc(Br)cc1)[n+]1cccc(NC(=O)c2ccccc2)c1` (centres undefined), for which the result was inactive.

For `Cn1c(SCCOc2ccccc2F)nc2ccccc2c1=O`, the result was inactive.

For the molecule `O=C(CN1CCCN(S(=O)(=O)c2ccc(F)cc2)CC1)Nc1ccccc1Br`, the outcome was inactive.

As for `Cc1c(CCOC(=O)c2ccccc2)sc[n+]1CC(=O)c1ccc(Br)cc1`, the result was inactive.

As to `Cc1c(N2C(=O)/C(=C/c3ccccc3)SC2=S)c(=O)n(-c2ccccc2)n1C`, the result was inactive.

As to `CCOC(=O)Cc1csc(NC(=O)NC2(C(F)(F)F)Oc3cc(Cl)c(Cl)cc3O2)n1`, the outcome was inactive.

Regarding `CCCn1nc(C(=O)NC2CCCc3ccccc32)c2ccccc2c1=O` (centres undefined), the result was inactive.

For `CCOC(=O)c1c(C)n(-c2ccc(C)cc2)c2ccc(OCC(O)CNCC3CCCO3)cc12` (centres undefined), the outcome was inactive.

With `O=C(NCCCN1CCN(CCCNC(=O)c2cccc(Cl)c2)CC1)c1cccc(Cl)c1`, the result was inactive.

Regarding `COC(=O)[C@@]12CCCCN1[C@H](c1ccc(-c3ccc(C(C)=O)cc3)cc1)[C@@H]1C(=O)N(C)C(=O)[C@@H]12`, the result was inactive.

With `Cc1ccc(CNC(=O)CSc2nc(=O)n3ccccc3n2)cc1`, the outcome was inactive.

Take `CCCCCCc1cc2cc(-c3nnc(-c4ccccc4O)o3)c(=O)oc2cc1O`: the activation was 1460% (active).

`CCCCN(C)CCNC(=O)C1CCCN(S(=O)(=O)c2cccc3nsnc23)C1` (centres undefined): the outcome was inactive.

As to `Cc1cccc(NC(=O)CNC(=O)CN2C(=O)NC3(CCCCC3C)C2=O)c1C` (centres undefined), the outcome was inactive.

For the molecule `CC(C)c1ccc(OCc2ccc(C(=O)N3CCCC3)o2)cc1`, the outcome was inactive.

On to `COc1ccc(-n2cc(CNCc3cnc4ccccn34)c(-c3cccc(F)c3)n2)cc1`, for which the outcome was inactive.

In the case of `COc1ccc(CCN2C(=S)N(C)C(=O)C2CC(=O)Nc2ccc(F)cc2)cc1` (centres undefined), the result was inactive.

As for `CCOC(=O)C1=NNC(C(=O)c2ccc(Cl)cc2)C1c1ccc(OC)cc1` (centres undefined), the result was inactive.

Consider `Cc1ccc(C(C)C)c(OCCCCN2CCNCC2)c1`, for which the outcome was inactive.

For `CCOC(=O)CSc1nc2ccccc2c(=O)n1C1CCCC1`, the result was inactive.

With `Clc1ccc(Cl)c(OCCCCN2CCNCC2)c1`, the result was inactive.

Turning to `COc1ccc(-c2cc(C(=O)N3CC(C)CC(C)C3)c3ccccc3n2)cc1` (centres undefined), the result was inactive.

Turning to `Cn1c(N2CCC(C(N)=O)CC2)nc2c1c(=O)n(Cc1ccc(Br)cc1)c(=O)n2C`, the outcome was inactive.

On to `OC1(c2ccc(Cl)cc2)CN(c2ccccc2)C2=[N+]1CCS2` (centres undefined), for which the result was inactive.

On to `CCN(CCCNC(=O)CCCOc1cc(=O)n(C)c2ccccc12)Cc1ccccc1`, for which the result was inactive.

For `O=C(NN/C(=N/S(=O)(=O)c1ccc(Cl)cc1)c1ccccc1)c1cccc(Cl)c1`, the result was inactive.

Turning to `CCn1c2ccc(F)cc2c2nnc(NN)nc21`, the outcome was inactive.

With `CCN(CC)CCOCCOc1ccc(Cl)c2ccccc12`, the result was inactive.

Turning to `O=C(NCCCN1CCCC1=O)c1ccc(CNS(=O)(=O)c2ccc(F)cc2)cc1`, the result was inactive.

Regarding `Cc1noc(C)c1COC(=O)[C@@H](NC(=O)c1ccccc1Cl)C(C)C`, the outcome was inactive.

In the case of `C/C=C/Cn1c(SCCCc2ccccc2)nc2c1c(=O)[nH]c(=O)n2C`, the outcome was inactive.

Consider `O=[N+]([O-])c1ccc2c(c1)C=C1CCCCC1(N1CCCC1)O2` (centres undefined), for which the outcome was inactive.

In the case of `COc1ccc(CCn2c(=S)[nH]c3cc(C(=O)N4CCOCC4)ccc3c2=O)cc1OC`, the result was inactive.

As for `CN(C)CCCCOc1cccc(Br)c1`, the outcome was inactive.

Regarding `CC1=CC(=O)C(C(C)C)=C/C1=N/OS(=O)(=O)c1ccccc1`, the outcome was inactive.

For the molecule `O=C1CC(NS(=O)(=O)c2cccs2)CN1c1ccccc1` (centres undefined), the outcome was inactive.

Turning to `OCCNCc1cc(Br)ccc1OCc1ccccc1`, the outcome was inactive.
